This is part of a sample that, as a whole, favours compounds with a hit. Of some 83,000 tested, about 20% had one in any assay.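 The test compound was applied at a single concentration to cells in 96-well plates for 48 hours, and percent growth was recorded.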 A number with no mark means an inactive call. Active and inactive are the calls of the source. The calls were made as follows: active = growth percent below 10; inactive = the rest.
Tests used:
Assay in all cases: NCI-60 one-dose screen, 48 h (100 = growth as untreated, 0 = no growth, -100 = all killed)
Conditions in all cases: 10 µM
HT29 colon = system: HT29 colon
SNB-75 CNS = system: SNB-75 CNS
SNB-19 CNS = system: SNB-19 CNS
U251 CNS = system: U251 CNS
PC-3 prostate = system: PC-3 prostate
SK-MEL-5 melanoma = system: SK-MEL-5 melanoma
UACC-62 melanoma = system: UACC-62 melanoma
LOX IMVI melanoma = system: LOX IMVI melanoma
SK-MEL-28 melanoma = system: SK-MEL-28 melanoma
SK-MEL-2 melanoma = system: SK-MEL-2 melanoma

Row | SMILES | growth (HT29 colon) | growth (SNB-75 CNS) [%] | growth (SNB-19 CNS) [%] | growth (U251 CNS) | growth (PC-3 prostate) | growth (SK-MEL-5 melanoma) | growth (UACC-62 melanoma) | growth (LOX IMVI melanoma) | growth (SK-MEL-28 melanoma) | growth (SK-MEL-2 melanoma)
1 | CCCN(CCC)CCC(O)c1cc2c(c3ccccc13)CCCC2 (stereo not given) | 52.3% | 75.7 | 90.5 | 83.5% | 80.9% | 94.7% | 81.7% | 89% | 98.1% | 108%
2 | O=C1Nc2ccc(Cl)cc2/C1=C\c1c(-c2ccc(Cl)cc2)nc2sc(C3CC3)nn12 | 61.8% | 11.3 | 74.3 | 52.6% | 75.6% | 72% | 38.4% | 26% | 46% | 103%
3 | Nc1nccc(Nc2ccccc2)n1 | 121% | 90.9 | 116 | 104% | 102% | 107% | 105% | 109% | 116% | 117%
4 | N#Cc1ncc(-c2cc(F)c(F)c(F)c2)c(NC2CCCCCC2)n1 | 97.6% | 65.1 | 90.9 | 50.2% | 77.1% | 93% | 84.8% | 84.9% | 94.1% | 96.2%
5 | CC(C)=NNc1ncnc2c1ncn2C1OC(CO)C(O)C1O (stereo not given) | 18.1% | 32.1 | 42.5 | 29.1% | 17.7% | 20.5% | 34.7% | 7.06% (active) | 54.7% | 41.4%
6 | CCN1CCC(CCOC)(CN2c3ccccc3Sc3ccc(Cl)cc32)C1 (stereo not given) | 7.66% (active) | 47.8 | 70.8 | 40.5% | 35.7% | -49.1% (active) | -46.7% (active) | -5.49% (active) | 58.2% | 88.5%
7 | CCn1cc(C(=O)O)c(=O)c2cnc(N3CCCC3)nc21 | 111% | 88.1 | 105 | 103% | 102% | 102% | 108% | 99.3% | 113% | 97.7%
8 | C=C1c2c(C)nn(-c3ccc(OC)cc3)c2N(C)C23C[C@@H]1C1(C)c4c(C)nn(-c5ccc(OC)cc5)c4N(C)C(C)(C[C@H]12)C3 (stereo not given in full) | 19.4% | 59.6 | 46.8 | 32.1% | -4.74% (active) | 16.1% | 26.9% | 18.4% | 56.8% | 37.2%
9 | Nc1nc(N)c(NC(=O)CNc2ccc(C(=O)O)cc2)c(N)n1 | 107% | 76 | 105 | 105% | 101% | 103% | 101% | 98.3% | 97.9% | 102%
10 | O=C(Nc1cccc(-n2cc(-c3ccncc3)c(-c3cc(O)cc(Cl)c3)n2)c1)Nc1ccc(Cl)c(C(F)(F)F)c1 | 35.3% | 24.1 | 44.5 | -26.5% (active) | 5.34% (active) | 23.8% | -1.44% (active) | 2.08% (active) | -13.5% (active) | -37.9% (active)
11 | O=C(N/N=C\c1cc(Cl)ccc1[N+](=O)[O-])c1ccco1 | 107% | 96 | 102 | 97.4% | 100% | 111% | 101% | 103% | 110% | 117%
12 | CN(C)N=Nc1nn(C(=O)Nc2ccc(Cc3ccccc3)cc2)c2ccccc12 | 41% | 101 | 64 | 67.9% | 29.5% | -37.5% (active) | -8.25% (active) | 1.48% (active) | 43.2% | 58.4%
13 | COc1cc(-c2cc(/C=C3\C(=O)Nc4ccccc43)[nH]n2)cc(OC)c1OC | 55.7% | 44.5 | 65.8 | 56.1% | 19% | -57% (active) | -11.1% (active) | 38.6% | 59.8% | 27.5%
14 | Nc1ccccc1NC(=O)CCCCC(=O)Nc1ccc2c(c1)/C(=C/c1ccc[nH]1)C(=O)N2 | 67.2% | 16.9 | 76.4 | 48.5% | 81.6% | 87.7% | 58% | 85.2% | 86.1% | 46.2%
15 | O=C(Nc1nc(-c2ccccc2Cl)cs1)c1cc(-c2ccc(Cl)cc2)nc2ccc(Cl)cc12 | 6.1% (active) | 20.6 | 39 | 12.5% | 20.8% | -25.4% (active) | 37.5% | 15% | 53.5% | 10.7%
16 | OCC1OC(n2cnc3c(N/N=C\c4ccccn4)ncnc32)C(O)C1O (stereo not given) | 34.5% | 40.3 | 34.5 | 25.1% | 21% | -10.1% (active) | 22% | 11.2% | 38% | 58.2%
17 | Nc1ccc2cc(S(=O)(=O)O)cc(O)c2c1N=Nc1ccc(F)cc1 | 107% | 123 | 104 | 115% | 91.5% | 108% | 96% | 93.5% | 132% | 101%
18 | COc1cc(NC(=O)c2sc3nc4c(cc3c2N)C(O)CCC4)cc(OC)c1 (stereo not given) | 67% | 82.1 | 93.6 | 78.6% | 99.5% | 88.4% | 73% | 93.3% | 85.1% | 61.6%
19 | C(CCCC1=NCCO1)CCCC1=NCCO1 | 118% | 77.5 | 97.8 | 97.9% | 98% | 99.7% | 93% | 94% | 95.4% | 98.3%
20 | O=C(Nc1nc2ccccc2s1)Nc1ccc([N+](=O)[O-])cc1Cl | 55.8% | 16.8 | 111 | 32.6% | 52% | 98.5% | 67.1% | 12.7% | 68.5% | 111%
21 | O=C1NC(=O)N(Cc2ccccc2)CC1Br (stereo not given) | 77.3% | 91.4 | 90.6 | 59.6% | 73.1% | 77.5% | 72.8% | 25.8% | 97.7% | 70.4%
22 | Cc1ccc(-c2nc(/C=C3/C(=O)N(C)c4ccc(F)cc43)c3ccccn23)cc1 | 112% | 87.4 | 101 | 80.8% | 113% | 95.6% | 97.8% | 95.9% | 108% | 115%
23 | CCN1CCC2(CC1)OC(c1ccccc1)C(c1ccccc1)O2 (stereo not given) | 96% | 88.2 | 112 | 109% | 89.1% | 105% | 115% | 90.8% | 107% | 105%
24 | N=C(N)c1ccc(-c2ccc(-c3cccs3)o2)cc1 | -26.5% (active) | 40.6 | 73.7 | 12.4% | 50.5% | 44.6% | 67.7% | 12.2% | 47.6% | -7.14% (active)
25 | CC(=O)N1C/C(=C/c2ccc(Cl)cc2)C(=O)/C(=C/c2ccc(Cl)cc2)C1 | -62.2% (active) | 30.1 | 15 | -76.8% (active) | -42.4% (active) | -52.1% (active) | -74.6% (active) | -79.6% (active) | -54.2% (active) | -0.636% (active)
26 | CC12O[C@H](C[C@@H](O)[C@H]1O)n1c3ccccc3c3c4c(c5c6ccccc6n2c5c31)C(=O)N(CCCN)C4=O | 11.3% | 49.8 | 26.9 | 14.8% | 34% | 40.6% | 47.8% | 1.96% (active) | 92.1% | 50.3%
27 | O=C1Nc2ccccc2C1=NC1CCCCC1 | 99.2% | 88.1 | 111 | 101% | 94% | 94.3% | 105% | 87.5% | 115% | 88.6%
28 | O=C(O)CCCCSc1ncnc2nc[nH]c12 | 106% | 102 | 107 | 95.5% | 99.1% | 101% | 111% | 92.3% | 112% | 92.4%

— PubChem BioAssay (NCI)
